RecA splice inh: inhibitors of M. tuberculosis RecA intein splicing. cell-free RecA intein splicing, fluorescence. P9WHJ3. 290,000 compounds, 0.75% hits. AID 2221. inhibition, % (concentration not given with the values); in the data active means inhibition above about 30%;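 further: 0% = vehicle wells and 100% = reference inhibitor control wells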
3CLpro inhibitor: SARS-CoV 3CLpro protease inhibition. P0C6X7. recombinant SARS-CoV 3CLpro, quenched FRET peptide cleavage. inhibition, % at 6 µM. 290,000 compounds, 0.14% hits. AID 1706; in the data active means inhibition above about 12%
VHR inh abs: blocks human VHR1 dual specificity phosphatase | P51452 | recombinant VHR phosphatase, pNPP absorbance | inhibition, % at 13.3 µM | 290,000 compounds, 0.52% hits; in the data active means inhibition above about 50%
CCHF vOTU inh: CCHFV vOTU protease inhibition; Pep-AMC fluorescence; inhibition, % at 11.5 µM; 370,000 compounds, 0.55% hits; AID 651958; in the data active means inhibition above about 30%; further: 0% = vehicle wells with enzyme and 100% = no enzyme wells
Starred values were filed as active, the others as inactive. Most compounds without a hit are left out; they make up all but 1.5% or so of the library.

How did CCOc1ccc(CN(C)C(=O)CCl)cc1 do in these assays?
RecA splice inh: 55.1*; 3CLpro inhibitor: -0.2; VHR inh abs: 6.0; CCHF vOTU inh: -9.2

How did CC(=O)N1CCc2c(sc(NC(=O)Cc3ccc(C)cc3C)c2C#N)C1 do in these assays?
RecA splice inh: 0.7; 3CLpro inhibitor: -5.5; VHR inh abs: 57.7*; CCHF vOTU inh: 10.0

How did O=C(Nc1ccc(Cl)cc1)N1CCSC1=NCc1ccccc1 do in these assays?
RecA splice inh: 0.8; 3CLpro inhibitor: 4.9; VHR inh abs: -0.1; CCHF vOTU inh: 5.6

Results for Cc1ccc(Cl)cc1OCC(=O)NCCOC(=O)Nc1sc(=S)n(C)c1C ?
RecA splice inh: -3.8; 3CLpro inhibitor: -3.3; VHR inh abs: 55.4*; CCHF vOTU inh: 2.5

Results for CN(Cc1nc(-c2ccccc2)no1)C(=O)c1ccc2c(c1)OCO2 ?
RecA splice inh: 0.6; CCHF vOTU inh: -10.5

Results for COc1ccc(-c2cn3cc(Cl)ccc3n2)cc1OC ?
RecA splice inh: 3.2; 3CLpro inhibitor: 0.8; VHR inh abs: 52.9*; CCHF vOTU inh: -62.2

Results for Cc1[nH]c(C)c(S(=O)(=O)N2CCCCC2C)c1C(=O)N1CCCC1 (stereo not given) ?
RecA splice inh: -10.3; 3CLpro inhibitor: -2.4; VHR inh abs: 56.3*; CCHF vOTU inh: 5.8

How did CCCc1nnc(NC(=O)CCC(=O)N2CCN(Cc3ccc(C)cc3C)CC2)s1 do in these assays?
RecA splice inh: -0.6; 3CLpro inhibitor: 6.6; VHR inh abs: -2.2; CCHF vOTU inh: 16.9

What do the screens show for `CCCc1[nH]nc2c1C(c1ccccc1OCC)C(C#N)=C(N)O2` (stereo not given)?
RecA splice inh: 67.0*; 3CLpro inhibitor: 3.6; VHR inh abs: 11.9; CCHF vOTU inh: -11.3

How did CCOC(=O)Cn1c(=O)c2c(nc(Br)n2Cc2ccc(Cl)cc2)n(C)c1=O do in these assays?
RecA splice inh: 6.5; VHR inh abs: 12.9

Results for CN(C)S(=O)(=O)c1ccc(NC(=O)CSc2nnc(-c3ccco3)n2N)cc1 ?
CCHF vOTU inh: 5.0

How did O=C(COc1ccccc1)N=C1SC2CS(=O)(=O)CC2N1c1ccc(F)cc1 (stereo not given) do in these assays?
RecA splice inh: -2.6; 3CLpro inhibitor: -9.7; VHR inh abs: 54.2*; CCHF vOTU inh: -5.2

What do the screens show for `Cc1cccn2c(=O)c3cc(C(=O)NCc4ccc(F)cc4)c(=N)n(CC4CCCO4)c3nc12` (stereo not given)?
RecA splice inh: inactive; 3CLpro inhibitor: -4.8; VHR inh abs: 55.5*; CCHF vOTU inh: -237.5

What do the screens show for `CCOC(=O)CN1C(=O)C2(OCCCO2)c2cc(Br)ccc21`?
RecA splice inh: -0.1; 3CLpro inhibitor: 1.0; VHR inh abs: 59.1*; CCHF vOTU inh: -10.4

What do the screens show for `CCCN(CC1CC1)C(=O)CSc1nnc(-c2ccncc2)n1-c1ccc(OC)cc1`?
CCHF vOTU inh: -2.8

How did COC1=C(Br)C(=O)c2ncccc2C1=O do in these assays?
CCHF vOTU inh: 100.7*

What do the screens show for `COc1ccc2cc(C(=O)C3CCCN(Cc4cnc(N5CCOCC5)s4)C3)ccc2c1` (stereo not given)?
RecA splice inh: 1.1; 3CLpro inhibitor: 3.1; VHR inh abs: 51.6*; CCHF vOTU inh: -9.8

What do the screens show for `CCOC(=O)C1CCN(S(=O)(=O)c2c(Cl)ccc3nonc23)CC1`?
RecA splice inh: 41.1*; 3CLpro inhibitor: 2.5; VHR inh abs: 16.3; CCHF vOTU inh: 5.5

Results for COC(OC)C1(CCc2ccccc2)NC(=O)NC1=O (stereo not given) ?
CCHF vOTU inh: 10.2

What do the screens show for `CN1C(=O)Cc2cc(S(=O)(=O)N3CCN(c4cccc(C(F)(F)F)c4)CC3)ccc21`?
RecA splice inh: -0.2; 3CLpro inhibitor: -3.0; VHR inh abs: 52.5*; CCHF vOTU inh: 14.2

Results for O=C1CC2c3ccccc3C1C1C(=O)N(CCc3ccccc3)C(=O)C21 (stereo not given) ?
RecA splice inh: 0.5; 3CLpro inhibitor: 0.2; VHR inh abs: 6.9; CCHF vOTU inh: 1.3

How did O=c1c2ccccc2nc2n1CCCCC2 do in these assays?
RecA splice inh: 1.7; 3CLpro inhibitor: -3.3; VHR inh abs: 20.0; CCHF vOTU inh: 1.2

Bioassay records: PubChem, several laboratories
